In ChEMBL document CHEMBL1961873, “Compounds: GSK PKIS; Assays: Nanosyn kinase panel” (2012) one finds inhibition data, which are given here for one compound.

The target of experiment [1] is T1, Inhibitor of nuclear factor kappa-B kinase subunit epsilon (Homo sapiens) (UniProt Q14164).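 Further: reported values are averaged percent inhibition figures against human IKKε.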
T1 sequence (whole entry): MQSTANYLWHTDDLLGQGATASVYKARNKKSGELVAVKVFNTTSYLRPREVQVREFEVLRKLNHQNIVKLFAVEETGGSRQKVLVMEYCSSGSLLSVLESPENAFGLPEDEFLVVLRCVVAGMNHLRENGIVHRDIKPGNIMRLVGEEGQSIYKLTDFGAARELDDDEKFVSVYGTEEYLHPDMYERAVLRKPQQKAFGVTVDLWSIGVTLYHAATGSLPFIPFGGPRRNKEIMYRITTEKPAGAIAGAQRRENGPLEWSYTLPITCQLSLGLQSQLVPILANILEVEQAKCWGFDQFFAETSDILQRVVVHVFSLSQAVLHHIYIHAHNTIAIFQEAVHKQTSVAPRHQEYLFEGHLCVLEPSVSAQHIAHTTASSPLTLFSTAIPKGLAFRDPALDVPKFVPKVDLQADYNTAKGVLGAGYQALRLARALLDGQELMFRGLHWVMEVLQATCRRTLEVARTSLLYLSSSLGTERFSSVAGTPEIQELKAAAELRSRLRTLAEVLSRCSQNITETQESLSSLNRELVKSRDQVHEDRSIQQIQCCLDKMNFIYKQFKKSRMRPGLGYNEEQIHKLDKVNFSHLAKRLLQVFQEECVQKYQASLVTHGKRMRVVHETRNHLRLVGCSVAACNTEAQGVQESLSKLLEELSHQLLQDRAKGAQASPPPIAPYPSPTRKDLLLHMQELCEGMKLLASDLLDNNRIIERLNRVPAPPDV
The note with it: at 1 µM.

For experiment [2], the target named is T2, Serine/threonine-protein kinase Nek1 (Homo sapiens) (UniProt Q96PY6).
T2 sequence (whole entry): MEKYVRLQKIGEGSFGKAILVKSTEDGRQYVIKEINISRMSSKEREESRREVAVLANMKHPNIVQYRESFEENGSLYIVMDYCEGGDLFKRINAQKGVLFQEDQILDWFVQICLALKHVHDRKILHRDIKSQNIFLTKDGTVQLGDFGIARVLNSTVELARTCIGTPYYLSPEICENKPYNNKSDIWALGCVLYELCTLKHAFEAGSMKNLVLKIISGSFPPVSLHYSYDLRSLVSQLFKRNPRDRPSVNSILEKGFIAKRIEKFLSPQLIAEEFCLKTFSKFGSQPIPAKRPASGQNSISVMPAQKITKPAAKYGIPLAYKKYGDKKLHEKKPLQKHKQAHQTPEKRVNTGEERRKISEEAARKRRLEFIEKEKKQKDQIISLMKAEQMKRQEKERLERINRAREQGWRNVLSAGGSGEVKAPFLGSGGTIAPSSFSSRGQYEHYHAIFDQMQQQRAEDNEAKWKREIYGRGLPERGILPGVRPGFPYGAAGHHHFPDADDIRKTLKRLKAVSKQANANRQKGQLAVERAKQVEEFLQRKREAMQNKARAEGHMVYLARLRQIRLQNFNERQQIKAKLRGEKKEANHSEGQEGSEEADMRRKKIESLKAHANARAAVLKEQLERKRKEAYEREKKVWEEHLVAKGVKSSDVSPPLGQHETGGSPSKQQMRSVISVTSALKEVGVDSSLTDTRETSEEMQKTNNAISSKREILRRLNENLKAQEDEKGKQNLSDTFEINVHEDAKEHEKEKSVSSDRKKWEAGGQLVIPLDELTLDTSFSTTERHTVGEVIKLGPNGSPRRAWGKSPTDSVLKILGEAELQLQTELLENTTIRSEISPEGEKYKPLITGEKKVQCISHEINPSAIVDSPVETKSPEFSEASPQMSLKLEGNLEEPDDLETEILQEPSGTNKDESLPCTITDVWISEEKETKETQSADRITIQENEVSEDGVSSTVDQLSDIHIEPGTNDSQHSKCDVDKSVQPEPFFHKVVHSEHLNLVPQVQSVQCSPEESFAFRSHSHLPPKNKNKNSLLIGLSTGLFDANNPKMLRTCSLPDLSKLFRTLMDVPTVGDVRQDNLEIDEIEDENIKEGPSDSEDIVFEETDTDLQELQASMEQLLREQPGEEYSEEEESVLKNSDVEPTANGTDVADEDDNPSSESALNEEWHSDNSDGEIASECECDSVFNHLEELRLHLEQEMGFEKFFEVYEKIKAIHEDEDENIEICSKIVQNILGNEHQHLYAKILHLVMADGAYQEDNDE
The note with it: at 0.1 µM.

Experiment [3] addresses T2, Serine/threonine-protein kinase Nek1 (Homo sapiens). As to conditions: at 1 µM.
The target in experiment [4] is T3, Serine/threonine-protein kinase Nek2 (Homo sapiens) (UniProt P51955).
T3 sequence (whole entry): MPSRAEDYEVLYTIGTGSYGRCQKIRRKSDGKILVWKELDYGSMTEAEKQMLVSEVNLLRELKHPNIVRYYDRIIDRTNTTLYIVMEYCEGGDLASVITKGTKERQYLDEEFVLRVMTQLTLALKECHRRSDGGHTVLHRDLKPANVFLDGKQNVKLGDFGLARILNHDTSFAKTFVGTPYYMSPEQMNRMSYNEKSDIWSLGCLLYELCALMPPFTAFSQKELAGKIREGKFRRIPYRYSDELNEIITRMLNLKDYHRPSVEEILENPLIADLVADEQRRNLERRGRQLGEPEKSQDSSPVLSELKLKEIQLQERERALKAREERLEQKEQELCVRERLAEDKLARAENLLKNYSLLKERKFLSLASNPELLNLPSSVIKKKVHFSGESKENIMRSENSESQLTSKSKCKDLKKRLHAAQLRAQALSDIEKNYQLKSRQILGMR
The note with it: at 0.1 µM.

Experiment [5] deals with T3, Serine/threonine-protein kinase Nek2 (Homo sapiens). The note with it: at 1 µM.
For experiment [6], the target named is Serine/threonine-protein kinase Nek6 (Homo sapiens) (UniProt Q9HC98). The note with it: at 0.1 µM.
Serine/threonine-protein kinase Nek6 (Homo sapiens), sequence (Q9HC98 whole entry): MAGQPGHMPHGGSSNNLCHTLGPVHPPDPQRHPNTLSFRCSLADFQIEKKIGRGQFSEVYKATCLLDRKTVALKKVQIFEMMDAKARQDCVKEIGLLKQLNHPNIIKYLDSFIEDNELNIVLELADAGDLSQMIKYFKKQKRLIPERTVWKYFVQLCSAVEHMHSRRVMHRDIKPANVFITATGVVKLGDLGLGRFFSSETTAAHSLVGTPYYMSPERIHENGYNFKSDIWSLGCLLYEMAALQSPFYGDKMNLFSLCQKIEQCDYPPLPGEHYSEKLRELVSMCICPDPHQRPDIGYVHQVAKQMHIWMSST
The target is the same in experiment [7]. The note with it: at 1 µM.
Experiment [8] addresses Serine/threonine-protein kinase Nek7 (Homo sapiens) (UniProt Q8TDX7). The note with it: at 0.1 µM.
For experiment [9] the target is unchanged. As to conditions: at 1 µM.
Experiment [10] concerns the target T4, Serine/threonine-protein kinase Nek9 (Homo sapiens) (UniProt Q8TD19).
T4 sequence (whole entry): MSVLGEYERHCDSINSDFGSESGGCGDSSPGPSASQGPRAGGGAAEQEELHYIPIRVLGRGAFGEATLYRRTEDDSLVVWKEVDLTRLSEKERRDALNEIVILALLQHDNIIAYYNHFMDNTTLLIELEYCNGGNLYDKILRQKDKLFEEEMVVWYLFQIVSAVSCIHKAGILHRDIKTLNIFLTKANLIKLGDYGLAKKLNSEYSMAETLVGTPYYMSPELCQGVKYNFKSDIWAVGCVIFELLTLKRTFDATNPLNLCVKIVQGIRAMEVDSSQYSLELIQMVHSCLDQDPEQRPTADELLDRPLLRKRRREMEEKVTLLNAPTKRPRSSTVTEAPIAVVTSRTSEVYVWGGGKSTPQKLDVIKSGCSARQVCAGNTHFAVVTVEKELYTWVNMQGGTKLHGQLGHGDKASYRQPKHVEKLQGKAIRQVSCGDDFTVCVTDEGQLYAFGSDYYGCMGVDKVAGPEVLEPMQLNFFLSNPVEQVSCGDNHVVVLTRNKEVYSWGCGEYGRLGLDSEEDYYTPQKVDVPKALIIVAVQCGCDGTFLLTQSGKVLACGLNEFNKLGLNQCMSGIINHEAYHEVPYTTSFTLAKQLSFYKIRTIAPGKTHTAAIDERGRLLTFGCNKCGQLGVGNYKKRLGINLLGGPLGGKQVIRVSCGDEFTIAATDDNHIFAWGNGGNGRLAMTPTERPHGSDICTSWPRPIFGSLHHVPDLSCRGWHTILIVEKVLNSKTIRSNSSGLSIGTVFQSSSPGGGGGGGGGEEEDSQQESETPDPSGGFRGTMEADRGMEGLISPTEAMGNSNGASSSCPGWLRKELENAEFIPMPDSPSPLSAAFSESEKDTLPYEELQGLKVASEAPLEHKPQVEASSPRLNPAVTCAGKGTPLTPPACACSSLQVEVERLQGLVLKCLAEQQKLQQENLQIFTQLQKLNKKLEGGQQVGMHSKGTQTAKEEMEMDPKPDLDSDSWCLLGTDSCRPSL
The note with it: at 0.1 µM.

For experiment [11], the target named is T4, Serine/threonine-protein kinase Nek9 (Homo sapiens). The note with it: at 1 µM.
Experiment [12] addresses Serine/threonine-protein kinase PLK1 (Homo sapiens) (UniProt P53350). As to conditions: at 0.1 µM.
Experiment [13] shares this target. The note with it: at 1 µM.
Experiment [14] addresses T5, Dual specificity protein kinase TTK (Homo sapiens) (UniProt P33981).
T5 sequence (whole entry): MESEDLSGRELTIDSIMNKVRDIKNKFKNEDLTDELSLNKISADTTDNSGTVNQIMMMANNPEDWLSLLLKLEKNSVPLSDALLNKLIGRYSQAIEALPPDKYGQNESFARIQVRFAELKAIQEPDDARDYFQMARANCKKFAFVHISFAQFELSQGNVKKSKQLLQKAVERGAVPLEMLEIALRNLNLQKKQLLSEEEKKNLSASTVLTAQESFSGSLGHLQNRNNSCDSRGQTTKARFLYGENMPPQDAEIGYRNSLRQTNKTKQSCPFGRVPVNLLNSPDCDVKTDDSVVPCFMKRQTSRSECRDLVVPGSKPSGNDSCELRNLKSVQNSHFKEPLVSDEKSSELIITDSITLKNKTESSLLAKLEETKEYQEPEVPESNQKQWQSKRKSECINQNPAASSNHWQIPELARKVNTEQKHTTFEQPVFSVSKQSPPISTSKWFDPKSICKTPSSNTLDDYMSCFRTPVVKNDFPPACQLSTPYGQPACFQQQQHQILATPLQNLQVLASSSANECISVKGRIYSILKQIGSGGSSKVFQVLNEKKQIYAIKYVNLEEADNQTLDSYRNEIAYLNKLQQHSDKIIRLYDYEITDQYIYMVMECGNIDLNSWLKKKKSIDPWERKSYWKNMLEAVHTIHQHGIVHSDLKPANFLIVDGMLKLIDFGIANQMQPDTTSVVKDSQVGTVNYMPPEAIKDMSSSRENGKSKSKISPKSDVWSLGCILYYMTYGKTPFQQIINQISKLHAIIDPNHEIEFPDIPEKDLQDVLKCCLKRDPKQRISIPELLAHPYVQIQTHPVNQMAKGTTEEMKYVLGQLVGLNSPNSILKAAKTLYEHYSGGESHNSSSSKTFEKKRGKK
As to conditions: at 0.1 µM.

Experiment [15] deals with T6, Receptor-type tyrosine-protein kinase FLT3 (Homo sapiens), P36888 [D835Y].
T6 sequence (whole entry): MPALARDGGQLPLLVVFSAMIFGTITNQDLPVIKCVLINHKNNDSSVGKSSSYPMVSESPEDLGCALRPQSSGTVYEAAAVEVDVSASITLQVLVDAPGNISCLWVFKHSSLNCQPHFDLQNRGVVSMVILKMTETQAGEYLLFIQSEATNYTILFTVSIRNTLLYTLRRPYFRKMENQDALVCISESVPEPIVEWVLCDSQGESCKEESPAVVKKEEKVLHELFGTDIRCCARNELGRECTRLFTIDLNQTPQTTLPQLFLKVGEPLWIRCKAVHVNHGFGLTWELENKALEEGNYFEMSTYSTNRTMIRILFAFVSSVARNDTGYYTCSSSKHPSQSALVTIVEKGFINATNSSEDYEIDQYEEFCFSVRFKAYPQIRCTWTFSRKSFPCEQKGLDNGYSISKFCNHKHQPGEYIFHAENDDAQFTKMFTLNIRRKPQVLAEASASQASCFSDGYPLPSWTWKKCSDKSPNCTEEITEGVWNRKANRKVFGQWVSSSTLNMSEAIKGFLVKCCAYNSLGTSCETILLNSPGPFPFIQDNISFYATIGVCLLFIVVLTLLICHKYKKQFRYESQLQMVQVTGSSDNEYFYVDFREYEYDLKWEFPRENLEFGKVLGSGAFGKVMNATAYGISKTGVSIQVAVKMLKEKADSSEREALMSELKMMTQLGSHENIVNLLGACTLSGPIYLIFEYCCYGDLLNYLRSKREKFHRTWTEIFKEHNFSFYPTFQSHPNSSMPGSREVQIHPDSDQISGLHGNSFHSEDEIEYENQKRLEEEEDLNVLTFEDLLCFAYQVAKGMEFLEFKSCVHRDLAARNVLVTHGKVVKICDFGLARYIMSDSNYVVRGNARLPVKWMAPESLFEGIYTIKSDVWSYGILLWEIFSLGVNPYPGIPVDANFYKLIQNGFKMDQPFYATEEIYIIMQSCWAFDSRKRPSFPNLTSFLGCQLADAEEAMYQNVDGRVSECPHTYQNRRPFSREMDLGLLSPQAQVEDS
The note with it: at 1 µM.

Experiment [16] concerns the target Vascular endothelial growth factor receptor 3 (Homo sapiens) (UniProt P35916). As to conditions: at 0.1 µM.
Experiment [17] shares this target. The note with it: at 1 µM.
Experiment [18] addresses Macrophage colony-stimulating factor 1 receptor (Homo sapiens) (UniProt P07333). As to conditions: at 0.1 µM.
Experiment [19] has the same target. The note with it: at 1 µM.
Experiment [20] deals with Tyrosine-protein kinase Fyn (Homo sapiens) (UniProt P06241). As to conditions: at 0.1 µM.
Tyrosine-protein kinase Fyn (Homo sapiens), sequence (P06241 2-537 limits assumed): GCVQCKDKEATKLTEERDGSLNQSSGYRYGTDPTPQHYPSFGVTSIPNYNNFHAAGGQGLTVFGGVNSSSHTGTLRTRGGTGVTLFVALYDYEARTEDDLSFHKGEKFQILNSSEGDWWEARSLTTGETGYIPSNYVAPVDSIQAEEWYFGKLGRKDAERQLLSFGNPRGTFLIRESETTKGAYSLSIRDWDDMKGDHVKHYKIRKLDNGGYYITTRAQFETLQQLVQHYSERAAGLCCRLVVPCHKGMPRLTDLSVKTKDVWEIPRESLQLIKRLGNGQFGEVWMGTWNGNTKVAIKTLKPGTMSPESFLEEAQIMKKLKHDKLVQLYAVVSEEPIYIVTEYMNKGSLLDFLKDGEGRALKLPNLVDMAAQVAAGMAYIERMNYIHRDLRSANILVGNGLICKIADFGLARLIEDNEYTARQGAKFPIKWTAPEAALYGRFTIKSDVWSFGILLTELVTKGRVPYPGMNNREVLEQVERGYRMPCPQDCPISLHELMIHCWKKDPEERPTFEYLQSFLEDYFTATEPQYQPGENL

For orientation: inhibition means the change of the read-out against control, counted positive when it falls.

Structures are written as SMILES.

Vascular endothelial growth factor receptor 3 (Homo sapiens), sequence (P35916 whole entry): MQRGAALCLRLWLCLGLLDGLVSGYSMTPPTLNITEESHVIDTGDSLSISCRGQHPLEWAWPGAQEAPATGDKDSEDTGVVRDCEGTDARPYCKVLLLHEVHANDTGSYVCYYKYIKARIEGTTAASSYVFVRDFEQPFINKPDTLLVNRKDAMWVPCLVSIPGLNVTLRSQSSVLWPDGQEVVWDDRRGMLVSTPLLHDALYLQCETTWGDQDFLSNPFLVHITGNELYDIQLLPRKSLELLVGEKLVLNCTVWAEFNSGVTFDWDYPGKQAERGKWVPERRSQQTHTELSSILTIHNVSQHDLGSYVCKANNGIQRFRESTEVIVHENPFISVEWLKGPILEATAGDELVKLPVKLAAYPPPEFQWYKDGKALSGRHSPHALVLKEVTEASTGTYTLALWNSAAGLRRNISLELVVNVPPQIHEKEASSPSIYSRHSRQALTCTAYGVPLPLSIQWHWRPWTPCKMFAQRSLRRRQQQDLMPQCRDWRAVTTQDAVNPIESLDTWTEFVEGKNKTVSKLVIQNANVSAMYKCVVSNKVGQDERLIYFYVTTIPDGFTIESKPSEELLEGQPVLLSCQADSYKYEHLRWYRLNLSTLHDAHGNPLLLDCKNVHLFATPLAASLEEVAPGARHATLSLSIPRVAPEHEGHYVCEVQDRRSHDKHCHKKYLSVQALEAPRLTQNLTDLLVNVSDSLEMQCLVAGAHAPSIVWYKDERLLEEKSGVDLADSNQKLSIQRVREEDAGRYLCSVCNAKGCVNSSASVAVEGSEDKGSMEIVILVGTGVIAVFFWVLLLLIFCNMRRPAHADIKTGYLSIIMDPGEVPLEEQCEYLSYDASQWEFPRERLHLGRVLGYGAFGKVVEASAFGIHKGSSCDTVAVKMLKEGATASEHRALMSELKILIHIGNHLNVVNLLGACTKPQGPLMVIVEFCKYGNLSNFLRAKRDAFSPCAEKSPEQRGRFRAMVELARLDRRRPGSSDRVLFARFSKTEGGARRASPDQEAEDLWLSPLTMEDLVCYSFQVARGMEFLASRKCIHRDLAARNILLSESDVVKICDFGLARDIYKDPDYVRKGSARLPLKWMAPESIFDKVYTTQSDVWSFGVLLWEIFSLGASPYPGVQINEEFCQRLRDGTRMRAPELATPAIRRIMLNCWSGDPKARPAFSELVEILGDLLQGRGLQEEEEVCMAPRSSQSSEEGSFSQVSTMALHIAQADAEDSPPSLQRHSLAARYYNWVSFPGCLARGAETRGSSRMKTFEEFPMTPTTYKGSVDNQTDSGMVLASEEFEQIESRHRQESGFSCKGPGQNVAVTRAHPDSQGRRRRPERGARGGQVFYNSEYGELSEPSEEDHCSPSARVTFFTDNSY
Serine/threonine-protein kinase Nek7 (Homo sapiens), sequence (Q8TDX7 whole entry, looked up): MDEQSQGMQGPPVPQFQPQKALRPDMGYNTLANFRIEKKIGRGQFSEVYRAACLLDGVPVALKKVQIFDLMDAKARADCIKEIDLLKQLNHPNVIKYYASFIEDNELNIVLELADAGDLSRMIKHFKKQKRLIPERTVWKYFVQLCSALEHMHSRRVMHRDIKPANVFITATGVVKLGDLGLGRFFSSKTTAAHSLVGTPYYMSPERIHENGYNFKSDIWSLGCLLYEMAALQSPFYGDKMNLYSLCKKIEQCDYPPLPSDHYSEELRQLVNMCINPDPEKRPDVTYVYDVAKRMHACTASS
Macrophage colony-stimulating factor 1 receptor (Homo sapiens), sequence (P07333 whole entry): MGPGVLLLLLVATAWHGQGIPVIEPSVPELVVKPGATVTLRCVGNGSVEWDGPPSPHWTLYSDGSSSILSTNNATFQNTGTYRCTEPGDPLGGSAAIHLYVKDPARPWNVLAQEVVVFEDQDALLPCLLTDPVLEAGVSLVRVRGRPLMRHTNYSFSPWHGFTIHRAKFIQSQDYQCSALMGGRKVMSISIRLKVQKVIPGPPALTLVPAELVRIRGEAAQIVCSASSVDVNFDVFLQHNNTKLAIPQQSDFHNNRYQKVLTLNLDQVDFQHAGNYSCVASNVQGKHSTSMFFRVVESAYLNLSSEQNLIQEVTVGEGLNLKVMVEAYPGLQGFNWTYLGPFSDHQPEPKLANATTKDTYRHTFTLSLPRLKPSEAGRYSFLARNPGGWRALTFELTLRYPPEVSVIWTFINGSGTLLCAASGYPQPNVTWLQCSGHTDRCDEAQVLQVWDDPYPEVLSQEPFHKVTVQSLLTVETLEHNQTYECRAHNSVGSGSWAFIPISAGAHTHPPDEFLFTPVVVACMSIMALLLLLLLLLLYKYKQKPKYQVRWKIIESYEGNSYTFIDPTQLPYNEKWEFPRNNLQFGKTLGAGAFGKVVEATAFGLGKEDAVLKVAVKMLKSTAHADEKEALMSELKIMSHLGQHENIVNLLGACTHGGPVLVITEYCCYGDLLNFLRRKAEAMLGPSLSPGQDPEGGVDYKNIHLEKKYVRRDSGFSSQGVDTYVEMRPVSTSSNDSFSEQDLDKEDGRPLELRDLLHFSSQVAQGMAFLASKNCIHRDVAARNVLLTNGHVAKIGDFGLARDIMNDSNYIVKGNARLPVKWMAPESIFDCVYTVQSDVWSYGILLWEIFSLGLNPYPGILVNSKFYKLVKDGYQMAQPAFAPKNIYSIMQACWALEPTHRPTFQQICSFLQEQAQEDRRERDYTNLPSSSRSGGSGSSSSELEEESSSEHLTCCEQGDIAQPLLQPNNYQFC
Serine/threonine-protein kinase PLK1 (Homo sapiens), sequence (P53350 whole entry): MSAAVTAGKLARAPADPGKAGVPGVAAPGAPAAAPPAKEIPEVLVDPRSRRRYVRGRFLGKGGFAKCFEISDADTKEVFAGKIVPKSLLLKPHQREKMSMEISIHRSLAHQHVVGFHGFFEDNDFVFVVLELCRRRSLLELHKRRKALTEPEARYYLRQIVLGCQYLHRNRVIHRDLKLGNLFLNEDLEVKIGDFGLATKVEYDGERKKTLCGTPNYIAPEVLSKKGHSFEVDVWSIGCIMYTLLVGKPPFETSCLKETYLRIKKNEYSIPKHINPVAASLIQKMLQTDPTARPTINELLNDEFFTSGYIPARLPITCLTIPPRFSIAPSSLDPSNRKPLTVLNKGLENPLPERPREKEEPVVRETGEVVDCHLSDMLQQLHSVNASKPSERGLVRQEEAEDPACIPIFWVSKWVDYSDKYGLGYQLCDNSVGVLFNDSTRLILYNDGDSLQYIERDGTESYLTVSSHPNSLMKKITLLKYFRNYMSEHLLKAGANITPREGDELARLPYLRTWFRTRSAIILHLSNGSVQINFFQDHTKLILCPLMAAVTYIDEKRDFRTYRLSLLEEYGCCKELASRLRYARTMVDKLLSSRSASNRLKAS

For the compound `COC(=O)Nc1nc2cc(Oc3ccc(NC(=O)Nc4ccccc4)cc3)ccc2[nH]1`, the inhibition worked out at 5.8% in experiment [1]; 1.46% in experiment [2]; 1.92% in experiment [3]; 3.05% in experiment [4]; 1.76% in experiment [5]; 3.54% in experiment [6]. Moreover, the inhibition in [7] is 0.95%; in experiment [8], 2.02%; in experiment [9] it was 1.72%; in experiment [10], 4.39%; in experiment [11], 6.76%; in experiment [12], 2.19%. The inhibition in experiment [13] was 4.22%; in experiment [14] it was 6.44%; in experiment [15], 2.44%; in experiment [16] it was 1.7%; in [17] it was -0.36%; in experiment [18], 11.4%. The inhibition in experiment [19] was 21.8%; in experiment [20] it was 0.67%.
